Autofluor counter: flagged as autofluorescent in microsphere protease counterscreen | compound autofluorescence counterscreen, microsphere flow cytometry; hits give high values | fluorescence intensity (concentration not given with the values) | hit rate 3.1% among 360,000; in the data active = fluorescence intensity above about 16000; inconclusive = no clear call, values can overlap the other calls
BJeLR lethal: BJeLR cell viability loss; inhibition, % (test concentration not listed); AID 1554; hit rate 0.17% among 300,000; BJeLR (HRASV12) viability, CellTiter-Glo ATP luminescence, 48 h; in the data active = inhibition above about 50%; inconclusive = no clear call, values can overlap the other calls
BoNT A protease: BoNT A light chain protease inhibition | multiplex microsphere protease substrate cleavage, flow cytometry | inhibition, % at 10 µM | hit rate 0.17% among 360,000; in the data active = inhibition above about 30%; inconclusive = no clear call, values can overlap the other calls; also: plate controls were buffer without enzyme for full effect and enzyme alone for no effect
BoNT F protease: inhibitors of Botulinum neurotoxin F light chain protease; Multiplex microsphere protease cleavage assay, flow cytometry; inhibition, % at 10 µM; hit rate 0.22% among 360,000; AID 588497; in the data active = inhibition above about 35%, passing the limit was not always enough; inconclusive = no clear call, values can overlap the other calls; also: plate controls were buffer without enzyme for full effect and enzyme alone for no effect
Anthrax LF prot: anthrax lethal factor protease inhibition. multiplex microsphere protease cleavage assay, LF. inhibition, % at 10 µM. P15917. hit rate 0.12% among 360,000; in the data active = inhibition above about 30%; inconclusive = no clear call, values can overlap the other calls; also: plate controls were buffer without enzyme for full effect and enzyme alone for no effect
Target sequence (P15917 whole entry, looked up): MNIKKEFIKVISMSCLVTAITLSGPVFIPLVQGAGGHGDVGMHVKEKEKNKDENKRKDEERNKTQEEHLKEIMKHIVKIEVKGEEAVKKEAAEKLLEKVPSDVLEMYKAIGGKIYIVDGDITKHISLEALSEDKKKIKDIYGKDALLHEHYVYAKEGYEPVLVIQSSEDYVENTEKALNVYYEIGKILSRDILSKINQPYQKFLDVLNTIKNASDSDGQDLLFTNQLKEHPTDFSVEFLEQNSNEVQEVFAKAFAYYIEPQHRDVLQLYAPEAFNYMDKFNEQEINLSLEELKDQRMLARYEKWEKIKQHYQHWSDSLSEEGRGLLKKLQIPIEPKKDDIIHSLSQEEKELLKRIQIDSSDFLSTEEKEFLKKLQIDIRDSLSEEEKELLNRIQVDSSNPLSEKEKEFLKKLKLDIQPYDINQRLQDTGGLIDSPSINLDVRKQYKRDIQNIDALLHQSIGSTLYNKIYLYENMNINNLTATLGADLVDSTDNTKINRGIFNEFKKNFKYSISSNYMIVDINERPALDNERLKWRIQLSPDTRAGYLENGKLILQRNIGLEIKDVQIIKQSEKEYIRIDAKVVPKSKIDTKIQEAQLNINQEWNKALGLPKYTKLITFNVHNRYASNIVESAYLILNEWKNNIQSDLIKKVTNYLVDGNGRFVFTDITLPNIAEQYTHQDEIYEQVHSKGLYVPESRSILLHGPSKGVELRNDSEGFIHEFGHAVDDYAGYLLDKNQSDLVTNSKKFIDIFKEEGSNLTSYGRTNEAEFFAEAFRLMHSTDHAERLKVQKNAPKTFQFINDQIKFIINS
BH1578 lux ind: inducers of Vibrio cholerae quorum light production without autoinducers; AID 588436; activation, % at 18.7 µM; hit rate 0.16% among 350,000; V. cholerae BH1578 lux reporter, luminescence, 6 h; in the data active = activation mostly above about 9.7%, no sharp cut-off; inconclusive = no clear call, values can overlap the other calls; inactive = mostly below about 3.7%
BoNTA LC inh 1: blocks botulinum neurotoxin A light chain protease. shares compounds with BoNT F protease. inhibition, % at 10 µM. multiplex microsphere protease assay, flow cytometry. hit rate 3% among 720. AID 602139; in the data active = inhibition above about 32%
BoNT-F LC CP1: blocks botulinum neurotoxin F light chain protease; shares compounds with BoNT F protease; 720 tested, under 10 active; multiplex microsphere protease cleavage assay, flow cytometry; inhibition, % at 10 µM
Anthrax LF CP1: inhibitors of Bacillus anthracis lethal factor protease. shares compounds with BoNT F protease. multiplex microsphere protease cleavage assay, LF. inhibition, % at 10 µM. 720 tested, under 10 active. AID 602142
Numbers without * were called inactive; i = inactive; ? = inconclusive; . = not tested or not shown. In the library only some 3.7% were active in any assay of this set; here they are far more common. Unless noted, no rule for the calls is given here.

SMILES	Autofluor counter	BJeLR lethal	BoNT A protease	BoNT F protease	Anthrax LF prot	BH1578 lux ind	BoNTA LC inh 1	BoNT-F LC CP1	Anthrax LF CP1
CCC(C)c1cc(S(=O)(=O)N2CCOCC2)ccc1OC (configuration not stated)	3252	.	2	44*	2	i	-1	-4	-3
COc1ccc(CNC(=O)c2cccc(NC(=O)c3ccccc3)c2)cc1	2804	-3	4	40*	0	i	0	-7	-2
Cc1[nH]c2ccc(Br)cc2c(=O)c1CN1CCCCC1	8167	9	?	52*	-26	2	-2	-6	-2
CCC(=O)Nc1ccc(C(=O)Nc2cccnc2)cc1	10513	-4	0	-7	-2	-1	.	.	.
CCCC(CCC)c1nc2ccncc2[nH]1	2311	2	3	41*	0	-1	2	2	2
O=C(NCC(O)c1nc2ccccc2[nH]1)c1cc([N+](=O)[O-])ccc1F (configuration not stated)	6238	.	0	-9	2	.	.	.	.
COc1ccc(OC)c(CN2CCN(C(=O)CCNC(=O)c3ccc(Br)cc3)CC2)c1	?	-6	34*	1	-2	0	0	2	0
O=C(Nc1ccc(S(=O)(=O)Nc2ccccn2)cc1)c1cccc(Cl)c1	3864	0	-2	36*	-4	-2	0	-3	-2
CCC(C)(C)n1nnnc1C(C(C)C)N(Cc1ccco1)Cc1cc2cc3c(cc2[nH]c1=O)OCO3 (configuration not stated)	10857	-2	33*	38*	-17	0	0	1	-7
COc1cccc(NC(=O)CN2CCN(CC(=O)Nc3ccc(F)cc3)CC2)c1	3930	3	-1	0	-6	i	.	.	.
Cc1cc(Cl)ccc1OCC(=O)OC(C)C(=O)N(C)C (configuration not stated)	4569	5	-1	-20	1	0	.	.	.
Cc1cccc(NC(=O)c2cccc(S(=O)(=O)Nc3ccccc3C(=O)O)c2)c1	3303	-16	-3	-48	-7	i	1	-6	-2
CCc1nc2ccc(C(=O)Nc3cccc(OC)c3)cn2c1N(C)Cc1ccc(OC)cc1	2977	.	0	-4	4	0	.	.	.
COc1ccc(NC(=O)/C(C#N)=C\c2ccc(N3CCOCC3)o2)cc1	6770	9	-1	8	1	-1	.	.	.
CCc1ccc(-c2cc(C(F)(F)F)n3nc(C(=O)Nc4c(C)nn(Cc5ccccc5Cl)c4C)cc3n2)s1	21126*	-6	?	17	29	i	5	3	4
Cc1ccc2nc(-c3cccc(Br)c3)c(Cc3ccccc3)n2c1	6465	.	3	3	2	.	.	.	.
Cc1cc(NC(=O)C2(C)CCN2C(C)C)c2ccccc2n1 (configuration not stated)	3015	.	0	7	2	0	.	.	.
O=C(Nc1cccc(O)c1)c1c(O)c2ccccc2[nH]c1=O	3666	-8	0	36*	-5	i	1	-4	-6
COc1ccc(S(=O)(=O)N2CCN(C)CC2)cc1	3909	2	3	74*	-5	-2	-1	0	-3
COc1cccc(C(=O)NCc2ccc3c(c2)cc(C)n3C)c1	1285	1	75*	-83	-50	i	3	-3	-1
CCc1ccc(-c2cc(C(F)(F)F)n3nc(C(=O)Nc4cnn(Cc5ccccc5C)c4)cc3n2)s1	10727	13	4	10	2	-3	2	0	-4
Cc1ccc(C2CC(c3ccc(NS(C)(=O)=O)cc3)=NN2C(=O)c2ccco2)cc1 (configuration not stated)	2791	8	3	36*	2	0	1	-4	0
CCOc1cc(CNCC(O)c2ccccc2)cc(Cl)c1OC (configuration not stated)	2453	-5	4	41*	-1	0	1	-11	-2
Cc1[nH]c(=O)[nH]c(=O)c1S(=O)(=O)Nc1ccc(F)c(Cl)c1	3421	-2	-2	-6	33*	-1	0	0	2
CCCCOc1ccc(C(=O)CCN2CCOCC2)cc1	4576	9	1	6	-4	0	2	0	-1
SMILES	Autofluor counter	BJeLR lethal	BoNT A protease	BoNT F protease	Anthrax LF prot	BH1578 lux ind	BoNTA LC inh 1	BoNT-F LC CP1	Anthrax LF CP1
C/C(=N\OCC(=O)N/N=C/c1ccccc1)c1cccs1	6987	2	-1	-1	-3	-10	.	.	.
CC12CCC(C(=O)NCCN3CCCCC3)(CC1=O)C2(C)C (configuration not stated)	11064	0	-1	0	-4	1	.	.	.
O=C1c2cccnc2C(=O)N1Cc1ccco1	11325	-12	0	4	2	i	.	.	.
CCc1nnc(NC(=O)COc2ccccc2[N+](=O)[O-])s1	3114	0	-6	?	30*	0	1	3	2
O=C(O)CC1(CC(=O)Nc2ccc(C(F)(F)F)cc2)CCCC1	4111	-6	2	40*	4	0	1	-2	2
CCCCc1ccc(C(=O)NC(C(=O)O)C(C)C)cc1 (configuration not stated)	8775	-3	31*	40*	-24	0	-1	1	-3
COC(=O)Cc1ccc(OC2(C)CCN(Cc3ccccc3)C2)cc1 (configuration not stated)	3470	.	0	-2	-1	i	.	.	.
COc1cccc2nc3c(C(=O)NCCN(C)C)cccc3cc12	3587	.	2	-14	3	i	.	.	.
Cc1cc(-c2c(C(=O)N3CCOCC3)c(C)nn2-c2ccccc2)no1	3397	-9	2	?	34*	-1	-6	-14	-1
COc1ccc(S(=O)(=O)NC(C)C(=O)NCc2cccnc2)cc1OC (configuration not stated)	3728	-3	-1	44*	-8	0	1	-3	0
CCn1c(CCNC(=O)c2ccc(OC)c(OC)c2)nc2ccccc21	4085	-9	2	40*	1	i	2	3	0
O=C(Nc1nnc(SCc2ccccc2Cl)s1)C1COc2ccccc2O1 (configuration not stated)	3752	2	1	-5	1	i	.	.	.
CCOC(=O)CCCCC(=O)c1[nH]c(=O)[nH]c1CSc1nc(C)cc(C)n1	4042	4	1	10	5	-1	1	-2	-2
O=C(Nc1ccccc1C(=O)O)c1cccc(S(=O)(=O)Nc2ccc(Br)cc2)c1	2788	-5	-1	16	2	i	0	-2	0
CCN(CC)C(=O)C1=C(C)N(CCCN2CCCC2=O)C(=O)C(CC(=O)NC2CCCC2)C1 (configuration not stated)	3331	.	-1	-4	6	0	.	.	.
